# According to the supplement of paper PMC9694430:
# Where a name gives a salt, the structure may show the parent alone.
# Assays:
# Experiment in all cases: thermal shift delta Tm vs DMSO control; higher = stronger stabilization (binding)
# Settings in all cases: 12.5 µM; protein concentration 2 µM
# LOC_OS04G57630-cb004 = system: LOC_OS04G57630-cb004
# How it was run: (§1)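 Compounds dissolved in DMSO were added to purified rice kinase domain constructs, which had been expressed in E. coli, for differential scanning fluorimetry. Each well held 19.5 μl of 2 μM kinase in 100 mM potassium phosphate pH 7.5, 150 mM NaCl, 10% glycerol and 5 × SYPRO Orange. Fluorescence was followed from 25°C to 95°C at a rate of 0.05°C/s. Shifts in Boltzmann-fitted melting temperature are triplicate means relative to DMSO-only protein.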
# LOC_OS05G07850-cb002 = system: LOC_OS05G07850-cb002
# How it was run: as §1
# LOC_OS05G16824-cb004 = system: LOC_OS05G16824-cb004
# How it was run: as §1
# LOC_OS05G28520-cb001 = system: LOC_OS05G28520-cb001
# How it was run: as §1
# LOC_OS05G30820-cb001 = system: LOC_OS05G30820-cb001
# How it was run: as §1
# LOC_OS05G43570-cb004 = system: LOC_OS05G43570-cb004
# How it was run: as §1
# LOC_OS06G16330-cb003 = system: LOC_OS06G16330-cb003
# Sequence of LOC_OS06G16330-cb003 (as listed by the source): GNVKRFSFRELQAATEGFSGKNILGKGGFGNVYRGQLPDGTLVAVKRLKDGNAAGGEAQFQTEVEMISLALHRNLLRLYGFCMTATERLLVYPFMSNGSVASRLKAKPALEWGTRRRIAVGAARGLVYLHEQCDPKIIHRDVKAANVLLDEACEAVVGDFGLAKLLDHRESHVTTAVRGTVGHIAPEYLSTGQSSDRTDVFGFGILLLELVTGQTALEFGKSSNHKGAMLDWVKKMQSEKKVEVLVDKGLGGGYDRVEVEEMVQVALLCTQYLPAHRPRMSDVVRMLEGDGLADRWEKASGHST
# How it was run: as §1
# LOC_OS06G22820-cb001 = system: T1, LOC_OS06G22820-cb001
# T1 sequence (whole entry): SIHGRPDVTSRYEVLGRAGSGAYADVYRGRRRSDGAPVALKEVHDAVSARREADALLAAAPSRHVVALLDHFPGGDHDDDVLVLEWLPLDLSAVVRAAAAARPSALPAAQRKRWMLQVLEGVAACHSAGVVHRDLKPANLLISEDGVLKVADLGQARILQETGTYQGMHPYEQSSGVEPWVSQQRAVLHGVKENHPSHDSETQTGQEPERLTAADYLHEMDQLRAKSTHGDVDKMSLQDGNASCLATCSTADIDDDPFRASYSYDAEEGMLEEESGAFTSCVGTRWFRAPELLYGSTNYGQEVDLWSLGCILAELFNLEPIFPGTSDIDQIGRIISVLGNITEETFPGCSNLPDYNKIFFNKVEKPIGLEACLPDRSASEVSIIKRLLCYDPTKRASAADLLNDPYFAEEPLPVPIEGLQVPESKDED
# How it was run: as §1
# LOC_OS07G06570-cb004 = system: LOC_OS07G06570-cb004
# How it was run: as §1
# LOC_OS07G07230-cb001 = system: LOC_OS07G07230-cb001
# How it was run: as §1
Structure (SMILES),thermal shift delta Tm (LOC_OS04G57630-cb004),thermal shift delta Tm (LOC_OS05G07850-cb002),thermal shift delta Tm (LOC_OS05G16824-cb004),thermal shift delta Tm (LOC_OS05G28520-cb001),thermal shift delta Tm (LOC_OS05G30820-cb001),thermal shift delta Tm (LOC_OS05G43570-cb004),thermal shift delta Tm (LOC_OS06G16330-cb003),thermal shift delta Tm (LOC_OS06G22820-cb001),thermal shift delta Tm (LOC_OS07G06570-cb004),thermal shift delta Tm (LOC_OS07G07230-cb001)
Nc1ncccc1-c1nc2ccc(-c3ccccc3)nc2n1-c1ccc(C2(N)CCC2)cc1 [Miransertib (ARQ 092) HCl],-0.29 °C,1.08 °C,-5.68 °C,-0.2 °C,0.04 °C,0.09 °C,-0.91 °C,0.24 °C,1.32 °C,0.36 °C
CCN(CC)CCCCNc1ncc2cc(-c3cc(OC)cc(OC)c3)c(NC(=O)NC(C)(C)C)nc2n1,-0.1 °C,-0.15 °C,-2.16 °C,0.72 °C,0.45 °C,0.68 °C,-0.04 °C,0.57 °C,1.02 °C,0.36 °C
Cc1n[nH]c2ncc(C(=O)N3CCC[C@H]3c3ccc(Cl)cc3)cc12,0.01 °C,0.81 °C,-6.54 °C,0.03 °C,0.26 °C,0.19 °C,0.11 °C,0.56 °C,1.74 °C,0.45 °C
COc1cc2ncnc(Nc3ccc(Oc4ccccc4)cc3C)c2cc1OC,0.31 °C,8.78 °C,-9.65 °C,0.23 °C,0.05 °C,-0.01 °C,2.86 °C,0.95 °C,1.5 °C,0.54 °C
O=c1c(-c2ccc(O)cc2)coc2cc(O)cc(O)c12 [Genistein],-1.09 °C,5.31 °C,-0.94 °C,-0.31 °C,0.78 °C,0.36 °C,0.87 °C,0.81 °C,-0.45 °C,0.02 °C
Cc1[nH]nc2ccc(-c3cncc(OC[C@@H](N)Cc4ccccc4)c3)cc12,0.79 °C,6.97 °C,1.39 °C,0.6 °C,0.56 °C,1.24 °C,0.93 °C,0.49 °C,0.93 °C,0 °C
CCn1c(-c2nonc2N)nc2c(C#CC(C)(C)O)ncc(OC[C@H]3CCCNC3)c21,0.06 °C,0.29 °C,-1.28 °C,0.27 °C,0.49 °C,1.47 °C,-0.37 °C,0.88 °C,0.7 °C,0.32 °C
CN1CCN(c2ccc(C(=O)Nc3n[nH]c4ccc(Cc5cc(F)cc(F)c5)cc34)c(NC3CCOCC3)c2)CC1 [Entrectinib (RXDX-101)],2.05 °C,10.2 °C,5.23 °C,3.71 °C,0.38 °C,0.47 °C,8.44 °C,0.27 °C,0.88 °C,0.63 °C
CO[C@H]1C[C@@H]2CC[C@@H](C)[C@@](O)(O2)C(=O)C(=O)N2CCCC[C@H]2C(=O)O[C@H]([C@H](C)C[C@@H]2CC[C@@H](O)[C@H](OC)C2)CC(=O)[C@H](C)/C=C(\C)[C@@H](O)[C@@H](OC)C(=O)[C@H](C)C[C@H](C)/C=C/C=C/C=C/1C [Rapamycin (Sirolimus)],-0.27 °C,0.51 °C,-0.52 °C,0.16 °C,0.5 °C,0.84 °C,-0.23 °C,0.98 °C,1.23 °C,0.34 °C
O=C(NOCCO)c1ccc2cncn2c1Nc1ccc(I)cc1F,-0.36 °C,-0.3 °C,-1.92 °C,0.09 °C,0.54 °C,0.3 °C,-0.27 °C,0.39 °C,0.35 °C,0.91 °C
"O=c1cc(-c2ccccc2)oc2c(O)c(O)ccc12 [7,8-Dihydroxyflavone]",-0.51 °C,1.25 °C,-6.61 °C,2.12 °C,1.22 °C,1.47 °C,1.88 °C,1.1 °C,3.28 °C,0.94 °C
"Cc1cc(C(=O)Nc2nc3cccc(Cl)c3n2[C@@H]2CCCCN(C(=O)/C=C/CN(C)C)C2)ccn1 [Nazartinib (EGF816, NVS-816)]",0.04 °C,3.43 °C,-0.02 °C,0.54 °C,0.6 °C,0.38 °C,0.74 °C,0.4 °C,1.91 °C,0.43 °C
CO[C@H]1CC[C@H](N2C(=O)CNc3ncc(-c4ccc(C(C)(C)O)nc4)nc32)CC1,-0.07 °C,0.66 °C,-2.4 °C,0.49 °C,0.29 °C,0.48 °C,-0.57 °C,0.55 °C,0.79 °C,0.66 °C
Cc1ccc(NC(=O)c2ccc(CN3CC[C@H](N(C)C)C3)c(C(F)(F)F)c2)cc1Nc1nccc(-c2cncnc2)n1 [Bafetinib (INNO-406)],0.08 °C,0.37 °C,-2.81 °C,1.08 °C,0.77 °C,0.5 °C,-0.31 °C,0.4 °C,1.66 °C,0.62 °C
Cc1cc(CN2CCN(c3c(Br)cnc4nc(-c5ccc(N6CCN(C)CC6)cc5)[nH]c34)CC2)no1,1.11 °C,8.75 °C,3.92 °C,1.16 °C,0.38 °C,0.18 °C,5.31 °C,0.11 °C,1.11 °C,1.28 °C
Cn1c(=O)c(Oc2ccc(F)cc2F)cc2cnc(NC(CCO)CCO)nc21,-0.25 °C,0.33 °C,-2.67 °C,0.51 °C,0.63 °C,0.19 °C,-0.27 °C,0.72 °C,1.46 °C,0.54 °C
CCCCCCCCc1ccc(CCC(N)(CO)CO)cc1 [Fingolimod (FTY720) HCl],-0.4 °C,1.83 °C,-4.01 °C,-0.43 °C,-0.07 °C,-1.13 °C,-1.94 °C,0.07 °C,0.28 °C,-1.48 °C
C=CC(=O)Nc1ccc(CN2C(=O)N(c3cc(OC)cc(OC)c3)Cc3cnc(Nc4ccc(N5CCN(C)CC5)cc4)nc32)cc1,7.31 °C,0.75 °C,1.16 °C,1.83 °C,0.78 °C,0.66 °C,2.37 °C,0.84 °C,2.63 °C,1.29 °C
CC(C)Oc1ccc(-c2nn([C@@H](C)c3oc4ccc(F)cc4c(=O)c3-c3cccc(F)c3)c3ncnc(N)c23)cc1F,0.05 °C,-1 °C,-4.89 °C,0.51 °C,0.43 °C,0.51 °C,0.01 °C,0.62 °C,1.08 °C,-0.07 °C
